Test results taken from PubChem BioAssay (NCATS).
Records with an inconclusive call do not appear. Activity calls are given as the source filed them. Calls follow the shape of the full dose curve. Non-standard residues stand in square brackets, D forms with d. Residues, ends and D or L forms follow the SMILES beside them. Peptide text beside a SMILES is read from it. *: point of attachment. Sta = CC(C)C[C@H](N)[C@@H](O)CC(=O)O; Isovaleryl = CC(C)CC(=O)*

Test: A High-Content qHTS Against Drug Library for the Identification of Small Molecules that Inhibit DYT1 Early Onset Primary Dystonia-Associated Cell Pathology (AID 1645839)
Conditions: HEK293 Flp-In EGFP-delE TorsinA, punctate imaging, 48 h; series mostly up to 46.1 µM; % pathology change, negative = correction: at the top concentration
Source text: Nicole Calakos M.D., Ph.D.
Duke University School of Medicine, Durham, NC
In DYT1 dystonia due to delGAG in the TOR1A gene, there is a robust and widely replicated finding of TorsinA protein mislocalization caused when the mutant protein is in excess of the wildtype protein (1-7). Stable HEK293 cell lines were created that replicate this phenomenon. Inducible expression of an EGFP-hu delE TorsinA encoding cDNA causes pronounced punctate cellular distribution. […] This phenotypic difference in EGFP-huTorsinA fusion protein distribution serves as an indicator of cell pathology. […] RNAi screen results with the assay were validated in DYT1 patient cell phenotypes, intersected with a known dystonia gene, and led to discovery of new human genetic dystonia associations.
The bioassay described herein is a high-content image screen with two readouts. The "%pathology" readout is the primary qHTS data channel, while the "cellcount" is the counterscreen qHTS channel. Desired active compounds are those that show inhibition in %pathology channel but no activity or minimal toxicity in cellcount readout.
1. Kustedjo, K., Bracey, M.H., and Cravatt, B.F. (2000). […] J. Biol. Chem. 275, 27933 - 27939.
2. Bragg, D.C., Kaufman, C.A., Kock, N., and Breakefield, X.O. (2004). Inhibition of N-linked glycosylation prevents inclusion formation by the dystonia-related mutant form of torsinA. Mol. Cell. Neurosci. 27, 417 - 426.
3. Gonzalez-Alegre, P., and Paulson, H.L. (2004). Aberrant Cellular Behavior of Mutant TorsinA Implicates Nuclear Envelope Dysfunction in DYT1 Dystonia. J. Neurosci. 24, 2593 - 2601.
4. Goodchild, R.E., and Dauer, W.T. (2004). Mislocalization to the nuclear envelope: an effect of the dystonia-causing torsinA mutation. Proc. Natl. Acad. Sci. U. S. A. 101, 847 - 852.
5. Kock, N., Allchorne, A.J., Sena-Esteves, M., Woolf, C.J., and Breakefield, X.O. (2006). RNAi blocks DYT1 mutant torsinA inclusions in neurons. Neurosci. Lett. 395, 201 - 205.
6. Hewett, J.W., Nery, F.C., Niland, B., Ge, P., Tan, P., Hadwiger, P., Tannous, B.A., Sah, D.W.Y., and Breakefield, X.O. (2008). siRNA knock-down of mutant torsinA restores processing through secretory pathway in DYT1 dystonia cells. Hum. Mol. Genet. 17, 1436 - 1445.
7. Calakos, N., Patel, V.D., Gottron, M., Wang, G., Tran-Viet, K.N., Brewington, D., Beyer, J.L., Steffens, D.C., Krishnan, R.R., and Zuchner, S. (2010). Functional evidence implicating a novel TOR1A mutation in idiopathic, late-onset focal dystonia. J. Med. Genet. 47, 646 - 650.
8. Rittiner* JE, Caffall* ZF, Hernandez-Martinez R, Sanderson SM, Pearson JL, Tsukayama KK, Liu AY, Xiao C, Tracy S, Shipman MK, Hickey P, Johnson J, Scott B, Stacy M, Saunders-Pullman R, Bressman S, Simonyan K, Sharma N, Ozelius LJ, Cirulli ET, Calakos N. Functional Genomic Analyses of Mendelian and Sporadic Disease Identify Impaired eIF2alpha Signaling as a Generalizable Mechanism for Dystonia. Neuron. 2016 Dec 21;92(6):1238-1251. doi: 10.1016/j.neuron.2016.11.012. Epub 2016 Dec 8. PMID: 27939583; PMCID: PMC5320521.
High-content, High-throughput Drug Screening Assay
The TorsinA mislocalization assay was modified from the previously published assay to accommodate compound testing in 1536 well format.1 Briefly, Flp-In T-REx 293 cells from Invitrogen in which a single copy of a cDNA is recombined into a specific genomic locus was used to create tetracycline-inducible expression of cDNA encoding either EGFP-hTOR1A (WT) or EGFP-delE hTOR1A (DYT1). WT and DYT1 cells were diluted to a concentration of 2 x 10^5 cells/mL in reduced serum media (DMEM High Glucose containing 1% tetracycline-tested FBS, 2 mM L-Glutamine, and 1% Penicillin/Streptomycin). 4 µl of WT cells and 4 µl of DTY1 cells were added to column 1 and columns 2-48, respectively, of a poly-D-lysine-coated, low base, black, clear bottom 1536 well plate (Corning, Corning, NY) using the BioRAPTR FRD Microfluidic Workstation (Beckman Coulter, Indianapolis, IN). The final cell number was 800 cells/well. […]

Row | SMILES | % pathology change, negative = correction
1 | Nc1cccc2c1CN(C1CCC(=O)NC1=O)C2=O (stereo not given) | 6.9% (inactive)
2 | CN(c1nccc(=O)[nH]1)C1CCN(c2nc3ccccc3n2Cc2ccc(F)cc2)CC1 | -18.5% (inactive)
3 | CC(C)c1ccc2oc3nc(N)c(C(=O)O)cc3c(=O)c2c1 | -11.2% (inactive)
4 | CC1=C(C(=O)O)N2C(=O)[C@@H](NC(=O)[C@H](N)C3=CCC=CC3)[C@H]2SC1 | 3.89% (inactive)
5 | CCOC(=O)c1c(C)n(C)c2ccc(O)cc12 | 9.81% (inactive)
6 | CCCCc1ccc2nc(NC(=O)OC)[nH]c2c1 | -33.2% (inactive)
7 | Clc1ccc(C(Cn2ccnc2)OCc2ccc(Sc3ccccc3)cc2)c(Cl)c1 (stereo not given) | 6.69% (inactive)
8 | COCCCN1CCC(NC(=O)c2cc(Cl)c(N)c3c2OCC3)CC1 | 3.47% (inactive)
9 | O=C(NCCO[N+](=O)[O-])c1cccnc1 | -14.3% (inactive)
10 | O=C(O)c1cc(=O)c2c(OCC(O)COc3cccc4oc(C(=O)O)cc(=O)c34)cccc2o1 | 5.19% (inactive)
11 | CC(=O)Nc1ccc(O)cc1 | 8% (inactive)
12 | S=c1nc[nH]c2nc[nH]c12 | -10.1% (inactive)
13 | CCC[C@@H]1C[C@@H](C(=O)N[C@@H]([C@H]2O[C@H](SC)[C@H](O)[C@@H](O)[C@H]2O)[C@@H](C)O)N(C)C1 | 7.1% (inactive)
14 | Cc1ncc([N+](=O)[O-])n1CC(C)O (stereo not given) | -6.53% (inactive)
15 | Cc1cc2cc3c(C)cc(=O)oc3c(C)c2o1 | 16.5% (inactive)
16 | CCCc1cc(=O)[nH]c(=S)[nH]1 | 8.17% (inactive)
17 | O=C(O)c1cn(-c2ccc(F)cc2)c2cc(N3CCNCC3)c(F)cc2c1=O | 8.04% [at 19.1 µM] (inactive)
18 | c1ccc2[nH]c(-c3cscn3)nc2c1 | -1.45% (inactive)
19 | Cc1nc2n(c(=O)c1CCN1CCC(c3noc4cc(F)ccc34)CC1)CCCC2 | 20.2% (inactive)
20 | CC[C@]1(O)C[C@H]2CN(CCc3c([nH]c4ccccc34)[C@@](C(=O)OC)(c3cc4c(cc3OC)N(C=O)[C@H]3[C@@](O)(C(=O)OC)[C@H](OC(C)=O)[C@]5(CC)C=CCN6CC[C@]43[C@@H]65)C2)C1 | -42.7% (inactive)

Row | SMILES | % pathology change, negative = correction
21 | O=C(c1ccccc1)c1ccc2n1CCC2C(=O)O (stereo not given) | 0.616% (inactive)
22 | CS(=O)(=O)OCCCCOS(C)(=O)=O | 4.96% (inactive)
23 | COC(=O)N[C@H](C(=O)N[C@@H](Cc1ccccc1)[C@@H](O)CN(Cc1ccc(-c2ccccn2)cc1)NC(=O)[C@@H](NC(=O)OC)C(C)(C)C)C(C)(C)C | -0.63% (inactive)
24 | CC(C)CC(=O)N[C@H](C(=O)N[C@H](C(=O)N[C@@H](CC(C)C)[C@@H](O)CC(=O)N[C@@H](C)C(=O)N[C@@H](CC(C)C)[C@@H](O)CC(=O)O)C(C)C)C(C)C (Isovaleryl-VV[Sta]A[Sta]-OH) | 7.76% (inactive)
25 | COc1c2occc2cc2ccc(=O)oc12 | -4.4% (inactive)
26 | Cc1c(OCC(F)(F)F)ccnc1CS(=O)c1nc2ccccc2[nH]1 (stereo not given) | -3.32% (inactive)
27 | Cn1c(NCCN(CCO)CCCc2ccc([N+](=O)[O-])cc2)cc(=O)n(C)c1=O | 9.96% (inactive)
28 | CCC(C)(Oc1ccc(C2(c3ccc(OC(C)(CC)C(=O)O)cc3)CCCCC2)cc1)C(=O)O (stereo not given) | 0.775% (inactive)
29 | CN(C)C(=O)COC(=O)Cc1ccc(OC(=O)c2ccc(N=C(N)N)cc2)cc1 | 3.44% (inactive)
30 | CCN(CCO)CCCC(C)Nc1ccnc2cc(Cl)ccc12 (stereo not given) | -8.74% [at 4.63 µM] (inactive)
31 | O=C(O)c1cccc(-c2noc(-c3ccccc3F)n2)c1 | 17.2% (inactive)
32 | O=C(NC(Cc1cc(=O)[nH]c2ccccc12)C(=O)O)c1ccc(Cl)cc1 (stereo not given) | -2.89% (inactive)
33 | C=CCc1cc(OC)c(O)c(C(=O)NCCO)c1 | 3.21% (inactive)
34 | O=C(NCC1CCCCN1)c1cc(OCC(F)(F)F)ccc1OCC(F)(F)F (stereo not given) | 5.87% (inactive)
35 | CCCCC(CC)COC(=O)C(C#N)=C(c1ccccc1)c1ccccc1 (stereo not given) | 4.2% (inactive)
36 | CCc1nc(N)nc(N)c1-c1ccc(Cl)cc1 | -17.7% (inactive)
37 | Cc1ccc(Nc2nccc(N(C)c3ccc4c(C)n(C)nc4c3)n2)cc1S(N)(=O)=O | -24.1% (inactive)
38 | COC(=O)[C@H](Cc1ccccc1)NC(=O)[C@@H](N)CC(=O)O (H-Asp-Phe-OMe) | 4.78% (inactive)
39 | N=C(N)c1ccc2cc(OC(=O)c3ccc(N=C(N)N)cc3)ccc2c1 | 7.25% (inactive)
40 | c1cnc2cc3c(cc2n1)C1CNCC3C1 | 7.83% (inactive)
